mHTT CaM bind – mHTT-calmodulin interaction abrogation; P42858; AlphaScreen His-mHTT/GST-CaM binding, luminescence; inhibition, % at 15 µM; hit rate 3.6% among 190,000; AID 1671202;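 also: 0% = both proteins with DMSO and 100% = one protein alone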
Pf apPOL block – Pf-apPOL DNA polymerase inhibition | hit rate 0.25% among 210,000 | Recombinant Pf-apPOL, molecular beacon fluorescence, 1.5 h | inhibition, % at 10 µM
* marks the source's active call; other numbers are inactive results; nt = no result given; ! = a repeat was not active. Shown are actives, neighbours in structure and some others; about 3.5% of the full set was active somewhere. Rule as the data show it: active = inhibition above about 50%; inactive = the rest.

SMILES	mHTT CaM bind	Pf apPOL block
COc1ccc(N(CC(=O)Nc2ccc(OCc3ccccc3)cc2)S(C)(=O)=O)cc1	4	4
O=C(Cc1cccnc1)N1CCC(OCc2nc(C3CC3)no2)CC1	-11	-7
O=C(Cc1ccc(F)cc1)N1CCC(Nc2ncnc3c2CCC3)C1 (stereo not drawn)	1	-4
COCc1noc2c1C(c1cccc(Br)c1)C(C#N)=C(N)N2 (stereo not drawn)	-3	4
COc1ccc(C=C2Oc3cc(C)c(CN4CCN(C)CC4)c(O)c3C2=O)cc1	79*	13
Cc1cc2[nH]c(C(=O)Nc3ccccc3Br)c(CN(C)C)c2s1	9	2
CCn1ccc2c(cc(C(=O)Nc3ccccc3OC)n2C)c1=O	-7	-2
Cc1cccc(COC[C@H](CC(C)C)N2CCN(C(=O)c3ccc(C(F)(F)F)cc3)CCC2=O)c1	90*	-2
CC(/C=C1\SC(=S)N(CC(=O)O)C1=O)=C\c1ccccc1	nt	-2
CC(=O)c1cc(F)c(N2CCN(C(=O)c3ccccc3F)CC2)cc1C	-2	-1
CCOC(=O)c1ccc(CNC(=O)N2CCc3c(nc[nH]c3=O)C2)cc1	-3	-4
O=C(O)Cc1nonc1NCn1nnc2ccccc21	1	-2
CC1=NOC(=O)/C1=C/c1ccc(OCc2ccc(F)cc2)c(Cl)c1	-6	-4
CC1CN(C(=O)Nc2cccc(Cl)c2)CC1c1nc(-c2cccnc2)no1 (stereo not drawn)	11	2
CCN(C(=O)c1ccc2c(c1)N(S(C)(=O)=O)CC2)c1ccc(F)cc1	3	7
Cc1ccc(C2CC(c3ccccc3)=NN2C(=O)CCC(=O)O)cc1 (stereo not drawn)	6	5
Cc1ccc(C(=O)N2CCC(CCNS(=O)(=O)c3cccc4cccnc34)CC2)cc1	62*	-1
CCCC(=O)NC(c1ccccc1)c1ccc2cccnc2c1O (stereo not drawn)	100*	-4
O=S(=O)(c1c(F)cccc1F)N(CCc1ccc(F)cc1)C[C@@H](O)COCc1ccccc1	99*	-4
O=C(C1CC1)N1CCCC(c2ccnc(Nc3cccc(F)c3)n2)C1 (stereo not drawn)	16	-3
C(=Nc1c2ccccc2nc2ccccc12)c1cccc2c1OCOC2	-3	nt
COc1ccc(OC)c(C2CC(c3ccc(Br)cc3)Nc3nnnn32)c1 (stereo not drawn)	58*	-7
N#Cc1cccc(C#N)c1Oc1ccc(S(=O)(=O)N2CCOCC2)cc1	nt	-5
CS(=O)(=O)N1CCN(c2ccc([N+](=O)[O-])c(Sc3nnnn3-c3ccccc3)c2)CC1	-4	-4
CCOc1cccc(/C=C2\C(=O)Nc3ccc(Br)cc32)c1O	58*	-12
SMILES	mHTT CaM bind	Pf apPOL block
O=C1C2CC=CCC2C(=O)N1c1ccc(N2CCc3ccccc3C2)c([N+](=O)[O-])c1 (stereo not drawn)	43	-19
CN(C)CCNC(=O)CN1C(=O)CCCc2ccccc21	-2	-2
COc1cc(C(CCN2CCCC(C)C2)c2c(OC)cc(OC)c3c(-c4ccccc4)cc(=O)oc23)cc(OC)c1OC (stereo not drawn)	87*	-9
COCCCNC(=O)C1CCN(c2ncccc2-c2nc(-c3cccc(F)c3)no2)CC1	-4	-4
CC(=O)NC(c1ccccc1Cl)c1cc(Cl)c2cccnc2c1O (stereo not drawn)	95*	8
Cc1ccccc1CNC(=O)C1(C)CCCN(S(=O)(=O)c2ccccc2Cl)C1 (stereo not drawn)	-5	1
O=C(NCc1ccc2[nH]c3c(c2c1)CCCC3)C12CC3CC(CC(C3)C1)C2	98*	-6
COc1ccc(C=C2Oc3cc(C)c(CN4CCOCC4)c(O)c3C2=O)cc1	1	4
CCN(Cc1ccccc1)C(=O)c1ccc(C)c([N+](=O)[O-])c1	-2	-1
COc1ccccc1CNC(=O)CCS(=O)(=O)c1ccc(Br)s1	-4	2
Cc1cc(-n2cc(C(=O)N3CCC(NC(=O)c4ccccc4Cl)CC3)nn2)ccc1F	-6	0
COc1ccc(CNC(=O)C2CN(S(=O)(=O)c3cccnc3)CC23CCCCC3)cc1 (stereo not drawn)	3	-3
CC1=NN(C(=O)Cc2ccccc2)C(O)(c2ccc(Br)cc2)C1 (stereo not drawn)	16	-1
O=C1/C(=C/c2cc([N+](=O)[O-])ccc2O)Sc2ccccc21	73*	-8
COc1ccc(NC(=O)Cn2ccc3c(=O)[nH]ccc32)cc1Cl	24	78*
Cc1cccc(N2COc3cc4c(cc3C2)OCO4)c1	59*	-2
CC(=O)Nc1nc2ccc(Br)cc2s1	-3	0
CN1C(=O)C2(NN=C(c3ccccc3)S2)c2cc(Br)ccc21 (stereo not drawn)	100*	-3
COCCN=C1Nc2ccccc2NC12CCCN(C(=O)c1ccc(C)c(F)c1)C2 (stereo not drawn)	48	-3
O=C(O)c1cccc(Nc2nc(-c3cccc([N+](=O)[O-])c3)cs2)c1	2	7
Cc1cc(NS(=O)(=O)c2ccc(Nc3nc(-c4c(C)nc5ncccn45)cs3)cc2)no1	22	-2
CC1CC(=O)C2CCCCC2S1 (stereo not drawn)	-3	nt
OCC(O)Cn1c2ccc(Br)cc2c2cc(Br)cc(Br)c21 (stereo not drawn)	98*	3
CC(=O)Oc1ccc2c(c1)Oc1cc(OC(C)=O)ccc1C21OC(=O)c2ccccc21	87*	6
COc1ccccc1CNC(=O)C1CCN(c2cc(N3CCCCC3)ncn2)CC1	11	1
SMILES	mHTT CaM bind	Pf apPOL block
O=C(c1cccc2c1NC(c1ccc(Cl)cc1Cl)C1CC=CC21)N1CCOCC1 (stereo not drawn)	16	13
CCOc1ccccc1NC(=O)CN(c1ccc(F)cc1)S(C)(=O)=O	-4	66*
COc1cc(OC)c2c(-c3ccccc3)cc(=O)oc2c1C(CCN1CCCCC1)c1ccc(N(C)C)cc1 (stereo not drawn)	100*	-9
Cc1ccc(CN=Cc2[nH]c3ccc(Br)c(Cl)c3c2O)cc1	21	-1
CCn1nc(C(=O)Nc2nnc(-c3cc4ccccc4o3)o2)cc1C	-9	-3
CS(=O)(=O)N(Cc1ccccc1)c1ccc(C(=O)Nc2ccc(F)cc2)cc1	7	0
O=C(Nc1c(Cl)c(Cl)c(O)c(Cl)c1Cl)c1ccccc1	85*	-10
Clc1ccc(CN2CCc3nc(Nc4ccc5c(c4)OCO5)ncc3C2)cc1	36	-1
Cc1ccccc1N1C(=O)NC(=O)/C(=C\c2cn(CC(=O)N3CCOCC3)c3ccccc23)C1=O	25	-11
COc1cc(CN2CCc3nc(Nc4ccc(F)cc4)ncc3C2)ccc1OC(C)C	95*	-5
O=C(NCc1cccnc1)c1cc(-c2cccnc2)nc2ccccc12	-17	-9
c1cc2c(cc1CNc1ccc3c(c1)CCC3)OCO2	72*	-3
CC(C)(C)c1ccc(C2=NC(=O)C(CC(=O)O)S2)cc1 (stereo not drawn)	nt	38
O=C(Nc1ccc(F)cc1)c1ccc(SCCN2CCCCC2)nc1	-11	-2
COc1ccc(/C=C2/N=C(c3cc(Cl)ccc3Cl)OC2=O)cc1OC	7	6
O=C1Nc2ccc(Cl)cc2/C1=c1\sc2n(c1=O)CN(c1cccc(Br)c1)CN=2	52*	-6
O=C1OC(c2ccccc2Cl)=N/C1=C\c1ccccc1	51*	3
COCCCNC(=O)CCS(=O)(=O)c1cc(Br)cc2c1N(C(C)=O)CC2	2	-2
NC(=S)N=Nc1c2nnnc2c(NNC(N)=S)c2n[nH][nH]c12	100*	nt
COc1ccc(C2=NC(c3ccccc3OC)NC(c3ccccc3O)C2)cc1 (stereo not drawn)	34	-2

Compound activity from PubChem.
